From PubChem
Only some compounds are listed: those with a hit (about 6.1% of all), similar ones and a draw of the others.
D1 PAM: potentiators of human D1 dopamine receptor | potentiation, % at 10 µM | 360,000 compounds, 0.036% hits | HEK293 TREx D1 cells, calcium flux, dopamine EC20 potentiation; in the data active means potentiation above about 30%
Target sequence (P21728 whole entry, looked up): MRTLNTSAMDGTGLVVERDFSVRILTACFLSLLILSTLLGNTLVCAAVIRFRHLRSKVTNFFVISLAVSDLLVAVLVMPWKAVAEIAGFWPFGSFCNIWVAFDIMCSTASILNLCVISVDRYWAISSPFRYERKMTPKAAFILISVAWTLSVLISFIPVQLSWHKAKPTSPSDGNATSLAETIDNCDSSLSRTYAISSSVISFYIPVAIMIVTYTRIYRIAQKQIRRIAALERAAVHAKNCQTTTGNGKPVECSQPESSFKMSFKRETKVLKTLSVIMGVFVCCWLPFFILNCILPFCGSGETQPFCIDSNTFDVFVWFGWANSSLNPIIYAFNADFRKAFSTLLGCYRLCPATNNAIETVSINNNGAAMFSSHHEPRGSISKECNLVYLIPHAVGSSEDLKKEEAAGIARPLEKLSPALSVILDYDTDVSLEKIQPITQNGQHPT
D1 antag: blocks dopamine activation of the human D1 receptor. HEK293 TREx D1 cells, calcium flux, dopamine EC80; stronger effect = lower value. activity change, negative = inhibition, % at 10 µM. 360,000 compounds, 3.2% hits. AID 504652; in the data active means activity change below about -30%
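Compound effects on dopamine-evoked calcium signalling were measured in tetracycline-induced HEK293 Trex D1 cells. Dopamine at EC80 followed a 180 s compound pre-read, and fluorescence was tracked kinetically for 180 s more.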
DRD3 antagonist: blocks the human D3 dopamine receptor; P35462; D3R cells, DiscoveRx beta-arrestin luminescence, antagonist mode; stronger effect = lower value; max response, negative = inhibition, %; 360,000 compounds, 2.5% hits; AID 652054; in the data active means max response below about -50%; inconclusive means no clear call, values can overlap the other calls
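Cells plated overnight at 1500 cells/well, then exposed to library compounds with dopamine controls for 90 minutes at 37 degrees C. DiscoveRx reagent added for 30–60 minutes at room temperature; luminescence read, quantitative HTS format.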
D1 ag: agonists of human D1 dopamine receptor; 360,000 compounds, 1% hits; AID 504660; P21728; activation, % at 2 µM; HEK293 T-REx D1 cells, calcium flux, agonist mode; in the data active means activation above about 30%
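Agonism was scored from calcium flux recorded over 180 s (1 read/s) after pintool compound addition, following a 10-cycle baseline. Cells were inducible force-coupled HEK293 TREx D1, plated overnight at 30 C and loaded with no-wash calcium dye.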
DRD3 agonist: D3 dopamine receptor (human) agonism; D3R DiscoveRx beta-arrestin cells, luminescence, 90 min; max activation, %; 410,000 compounds, 0.58% hits; AID 652048; in the data active means max activation above about 30%
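Agonist mode: compounds and dopamine controls were applied to plated cells for 90 min at 37 degrees C after an overnight attachment at 1500 cells/well. Luminescent read-out followed 30 - 60 minutes at room temperature with DiscoveRx detection reagent.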
Numbers stand for hits; n = inactive; u = inconclusive; x = no result given.

SMILES	D1 PAM	D1 antag	DRD3 antagonist	D1 ag	DRD3 agonist
COc1ccc(C(=O)NC(=S)NNC(=O)Cc2cccs2)cc1	n	n	-67	n	n
COc1cc(OC)c(OC)cc1/C=C/C(=O)c1ccc(NS(=O)(=O)c2ccc(C)cc2)cc1	n	n	n	n	31
Cc1ccc(NC(=O)Cn2c(=O)n(CCCCC(=O)NCCc3ccc(Cl)cc3)c(=O)c3ccccc32)cc1	n	-46	x	n	n
CCOc1ccc(Sc2cc(C(=O)NCc3ccc(F)cc3)c3ccccc3n2)cc1	n	n	x	n	n
CCC(=O)Nc1sc2c(c1C(N)=O)CCN(Cc1ccccc1)C2	n	n	n	166	n
Cc1c(Cl)cccc1-c1ccc(/C=C(\C#N)c2nc3ccccc3[nH]2)o1	n	n	x	58	n
Cc1cc(S(=O)(=O)N2CCN(c3ccccn3)CC2)ccc1F	n	n	n	n	n
Cn1cc(S(=O)(=O)CC(=O)N2CCCc3ccccc32)c2ccccc21	x	-84.2	n	n	n
CN(Cc1ccccc1)C(=O)COC(=O)c1ccc(=O)n(Cc2ccccc2)n1	n	n	n	n	n
CCCCNC(=O)Oc1cccc(N2CCCC2=O)c1	n	n	-69	n	n
O=C(Nc1ccc(O)cc1)/C(=C\C=C\c1ccccc1)NC(=O)c1ccccc1	n	-32	n	n	n
COc1ccccc1-c1noc(-c2ccc(NC3CCCC3)c([N+](=O)[O-])c2)n1	n	-40	x	n	n
COc1ccccc1Oc1cn[nH]c1-c1ccc(O)cc1O	n	-32.0	n	n	n
CSc1sc(-c2nnc(SCC(=O)Nc3ccccc3)n2C)c2c1C=CCC2	n	-36	n	n	n
O=C(Nc1ccc(N2CCCC2)cc1)c1ccc(Cl)cc1Cl	n	n	n	n	n
COc1ccc2[nH]c3c(=O)n(CCCCC(=O)NCCN4CCCC4)c(=S)[nH]c3c2c1	n	n	-95.6	n	n
CC(C)Oc1ccc(CN2CCC2(C)C(=O)Nc2cccc(Oc3ccccc3)c2)cc1 (centres undefined)	x	x	n	x	n
Cc1ccc(-n2ncc3c(NCCCN4CCOCC4)ncnc32)cc1Cl	n	n	x	n	n
O=c1oc2ccccc2nc1/C=C(\O)c1ccccc1	n	n	n	n	n
Clc1ccccc1-c1ccc2ncnc(NCc3cccs3)c2c1	n	-41.8	x	n	x
O=C(CCN1C(=O)c2cccc3cccc(c23)C1=O)N1CCN(Cc2ccc3c(c2)OCO3)CC1	n	-30	n	n	n
COc1cccc(CNC(=O)CCC2CCCN(C(=O)c3cccc(Cl)c3)C2)c1 (centres undefined)	n	n	n	n	41.8
CCC(C(=O)NCCc1ccccc1)n1nc(C)n2c(cc3sccc32)c1=O (centres undefined)	n	n	x	n	n
O=C(COC(=O)c1ccc(O)cc1)NC1CCCC1	n	n	n	n	n
CC(C)c1ccc(NC(=O)c2ccc(F)c(S(=O)(=O)N3CCc4ccccc4C3)c2)cc1	n	n	x	n	n
SMILES	D1 PAM	D1 antag	DRD3 antagonist	D1 ag	DRD3 agonist
CCOC(=O)c1cc(CC)sc1NC(=O)CN1CCN(C(=O)c2ccco2)CC1	n	n	n	108.8	n
O=C(NCC(c1ccc(F)cc1)N1CCOCC1)c1cccc(Br)c1 (centres undefined)	n	n	n	n	40
Cc1ccc(NC(=O)Cn2cnc3sc(C(=O)O)c(C)c3c2=O)cc1Cl	n	n	x	n	n
Cc1ccc(S(=O)(=O)N2C(=O)CCC2C(=O)O/N=C(\N)c2ccc([N+](=O)[O-])cc2)cc1 (centres undefined)	n	n	n	n	n
CNC[C@@H]1OCc2ccccc2-c2c(n(C)c3ccccc23)C(=O)N([C@H](C)CO)C[C@@H]1C	x	x	n	x	n
Cc1c(C(=O)NCc2ccccn2)oc2ccc(Br)cc12	n	n	n	n	n
O=C(Nc1cccnc1Oc1ccc(Cl)cc1)c1cccc2ccccc12	n	n	n	n	n
Cc1cc(C(F)(F)F)c2sc(N)nc2n1	n	-53	n	n	n
O=C(C1COc2ccccc2O1)N1CCN(Cc2ccc3c(c2)OCO3)CC1 (centres undefined)	n	n	u	n	n
O=Cc1c(NCc2ccccc2)c2ccccc2[nH]c1=O	n	n	n	n	n
O=C1Cc2ccccc2C(=O)N1	x	x	u	x	n
CN1CCN(c2ccc(NC(=O)c3ccc(-c4ccc(Cl)cc4)o3)cc2)CC1	n	-72	n	n	n
CCN1CCN(C(=O)c2cnn3c(C(F)F)cc(-c4ccc(C)cc4)nc23)CC1	n	n	-56	n	n
COc1ccc(-n2c(C)cc(/C=C/c3nc(O)c([N+](=O)[O-])c(=O)[nH]3)c2C)cc1	n	-54	n	n	n
CC(C)Oc1ccc(CNC(=O)c2cccc(NC(=O)N3CCSc4ncccc43)c2)cc1	n	n	x	n	n
CCn1c(SCc2ccccc2Cl)nc(=O)c2c(C(=O)OC)cc(C3CC3)nc21	n	n	x	n	n
Cc1ccccc1CS(=O)(=O)CCC(=O)NCCCN1CCN(c2ccccc2F)CC1	n	n	-60	n	n
CCOc1ccc(C(=O)NC2CCN(S(C)(=O)=O)CC2)cc1	n	n	n	n	n
COC(=O)[C@]12CCCCC=C1N(Cc1ccco1)C(=O)[C@H](CC(=O)N1CCCCC1)C2	x	x	n	x	n
CCN1CCC(N(Cc2ccc(F)cc2)C(=O)Nc2cccc(C(F)(F)F)c2)CC1	n	n	x	100	n
COc1cccc(OCc2cc(=O)n3cc(C)sc3n2)c1	n	n	x	n	n
C#CCNC(=O)C1=C[C@@H](c2ccc(Br)cc2)[C@H](CCCO)[C@@H](OCC)O1	n	n	n	n	n
Cc1cc(C)cc(NC(=O)CSc2nnc(CNC(=O)c3ccco3)o2)c1	n	n	n	n	n
COC(=O)c1sc(NC(=S)NC(=O)c2ccccc2C)nc1C	n	n	n	92	n
Cc1ccc(/C=C2\SC(=S)N(/N=C/c3cc([N+](=O)[O-])ccc3O)C2=O)o1	n	n	-75	n	n
SMILES	D1 PAM	D1 antag	DRD3 antagonist	D1 ag	DRD3 agonist
CCSC1=NSC2=NC(=O)/C(=C\c3coc4ccccc4c3=O)C(=N)N12	n	-42.8	n	324.9	n
COc1ccc(CNC(=O)c2sc3nc4n(c(=O)c3c2C)CCCC4)cc1	n	n	x	71.4	n
Cn1cc(S(C)=O)c(=O)c2ccc(F)cc21 (centres undefined)	x	x	x	x	n
CCn1c(=NC(=O)c2ccc(N3C(=O)CCC3=O)cc2)sc2c(OC)ccc(OC)c21	x	n	-76	n	n
C[C@H](CO)N1C[C@H](C)[C@H](CN(C)C(=O)Nc2ccc(-c3cccs3)cc2)OCc2cnnn2CCCC1=O	x	x	n	x	n
O=S(=O)(CCN1CCN(c2ccccn2)CC1)c1ccc(F)cc1	n	n	n	n	n
O=C(NOCC1CC1)c1ccc(F)c(F)c1Nc1ccc(I)cc1Cl	x	x	x	x	n
O=C(Nc1c2c(nn1-c1ccc(F)cc1)CS(=O)C2)c1ccc(Br)o1 (centres undefined)	n	n	n	n	n
COc1cccc(OCc2ccc(Cn3nc(NC(=O)NCCc4ccc(OC)c(OC)c4)c4ccccc43)cc2)c1	x	x	-108	x	n
